# Compound activity (PubChem BioAssay)
# mTORC1 inh = inhibitors of mTORC1 signaling in Tsc2-/- p53-/- MEF cells. Tsc2-/- p53-/- MEF, phospho-rpS6 immunofluorescence/PI, 24 h. 0.78% of 44,000 active. AID 493208. Potency, µM (top dose mostly 38.3 µM), inactives show top-dose activity change, negative = inhibition, most hits filed as inhibitors;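 note: plate controls were DMSO for no effect and rapamycin for full effect; nearly all actives have a fitted effect of over 50% in size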
#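 Plate MEFs (Tsc2-/-, p53-/-, empty vector) in DMEM/10% FBS; after 24 h add compound, incubate 24 h at 37 degree Celsius; fix in PFA/TX-100, block, stain phospho-rpS6 and 10 uM PI; scan at 488 nm; report % positive cells.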
# S16 viability = toxic to S16 Pmp22-F2sN Schwann cells; S16 Pmp22-F2sN Schwann cells viability, CellTiter-Glo, 24 h; Potency, µM (doses to about 57.5 µM), inactives show top-dose activity change, negative = cytotoxicity, usual class: cytotoxic; 0.48% of 43,000 active; note: nearly all actives have a fitted effect of over 65% in size
#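 Viability was measured by CellTiter-Glo luminescence (15 min, room temperature). This followed 24 h at 37 °C of compound exposure (23 nL pin transfer) in S16 Pmp22-F2sN Schwann cells, 500-1,000 per well.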
# SKOV3 invasion = inhibitors of ovarian cancer cell adhesion and invasion in omental model | Potency, µM (top dose mostly 45.8 µM), inactives show at the top dose activity change, negative = inhibition, hits mostly inhibitors | SKOV3ip1-GFP adhesion/invasion on 3D omental model, fluorescence | 0.1% of 46,000 active;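 note: plate controls were DMSO wells for no effect and tomatine positive control wells for full effect; nearly all actives have a fitted effect of over 65% in size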
#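 A 3D layer of primary human omental fibroblasts, mesothelial cells, fibronectin and collagen I, grown 48 hr, received SKOV3ip1-GFP cells in serum-free medium plus compounds at 0.36-46 umol/L. After 2 hr RT and 16 hr 37 C, fixed adherent GFP cells were counted; normalized to DMSO and tomatine.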
# p53null 32C kill = p53 null cell cytotoxicity, permissive temperature. H1299-neo p53 null cells, ATP luminescence, 24 h, 32C. Potency, µM (doses to about 46.1 µM), for inactives: top-dose activity change, negative = cytotoxicity, usual class: cytotoxic. 0.62% of 55,000 active. AID 903;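 note: 0% = DMSO only and -100% = full killing by 100 µM tamoxifen; nearly all actives have a fitted effect of over 55% in size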
#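 Overnight 37C seeding (600 cells/well) of H1299-neo preceded a 24 hr, 32C exposure to compounds up to 46 uM. ATP levels, read by luminescence after 20 min at RT, indicated surviving cells.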
# p53null 39C kill = kills p53 null cells at the nonpermissive temperature; Potency, µM (doses to about 46.1 µM), for inactives: at the top dose activity, negative = cell killing, hits mostly cytotoxic; 0.97% of 55,000 active; AID 904; H1299 p53-null (neo) cells, 39C, ATPlite viability, 24 h;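 note: 0% = DMSO only and -100% = full killing by 100 µM tamoxifen; nearly all actives have a fitted effect of over 50% in size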
#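 Concentration-response (up to 46 uM) was run for 24 h at the nonpermissive 39C on H1299-p53A138V or H1299-neo cells. ATP content was measured with ATPlite luminescence. AC50 values were Hill-modeled after normalizing between DMSO and 100 uM tamoxifen killing.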
# PMP22 txn prim = PMP22 gene transcription modulation; S16 Pmp22-F2sN Schwann cells (luciferase reporters placed in the Pmp22 gene), FLuc/NLuc coincidence luminescence, 24 h; Potency, µM (titrated, usually from 57.5 µM), inactives show at the top dose activity change, negative = inhibition, most hits filed as inhibitors; 2% of 43,000 active; AID 1508649; active = clear falling dose curves in both reporters; inconclusive = both reporters move, but less clearly or upward; inactive = either reporter flat; the % is the NLuc reporter signal
#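 Transcriptional readout in edited S16(c9) cells: two luciferases reported from the Pmp22 locus, measured in turn after 24 h compound incubation.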
# Numbers without * were called inactive; i = inactive; ? = inconclusive; / = not tested or not shown. Shown are actives, neighbours in structure and some others; about 3% of the full set was active somewhere. Unless noted, calls come from the whole dose curve; as a rule, active = well fitted curve in the direction sought with a large enough effect; inconclusive = small, poorly fitted or top-dose-only effect, or another doubt; inactive = no such curve, though single readings can be large; an effect the other way counts as inactive or inconclusive. Unless noted, % is set by controls: 0 for no effect and ±100 for the full control effect; potency is the fitted concentration of half-maximal effect.
SMILES,mTORC1 inh,S16 viability,SKOV3 invasion,p53null 32C kill,p53null 39C kill,PMP22 txn prim
COc1ccc2cccc(CCNC(C)=O)c2c1,/,/,7%,/,/,/
CC(C)(C)c1ccc(S(=O)(=O)N2CCC(c3ccncc3)CC2)cc1,18µM*,?,14%,?,?,?
Cc1cccc(OCc2ccc(-c3nc(C#N)c(NCCN(C)C)o3)o2)c1,5.2µM*,?,-16%,2%,-18%,?
Cc1noc(/C=C/N(C)C)c1S(=O)(=O)N1CCCC(C(=O)Nc2ccc(F)cc2F)C1 (configuration not stated),18µM*,2%,-6%,36%,18%,-40%
c1cc(-c2cnn3cc(-c4ccc(OCCN5CCCCC5)cc4)cnc23)ccn1,/,/,54%,/,/,/
O=C(CO)N1CCC(c2[nH]nc(-c3ccc(Cl)cc3)c2-c2ccncn2)CC1,/,/,-15%,/,/,/
CCOc1ccc(OCC)c(NC(=O)c2nnn(Cc3cc(Br)ccc3OC)c2N)c1,4%,15%,i,-7%,-28%,-16%
COc1ccc(CNC(=O)c2cc(-c3ccc(Br)s3)nc3ccccc23)cc1,-7%,-4%,i,8%,?,?
Cn1nnnc1SCCNCc1ccccc1OCc1ccc(Cl)cc1Cl,-5%,?,-6%,?,?,?
CC(C)n1nc(-c2ccc3oc(N)nc3c2)c2c(N)ncnc21,/,/,7%,/,/,/
Cc1c(-c2nc(-c3ccccc3F)no2)nnn1-c1cc(F)ccc1F,-4%,0%,2%,?,3.2µM*,?
CCOc1ccc(CCNC(=O)CCCn2nc(C)c3sc4ccccc4c3c2=O)cc1OCC,0%,5%,i,?,-23%,?
COCCOc1nc(-c2ccc(Cl)c(Cl)c2)n(-c2ccc(NC(=O)CCl)cc2)n1,/,/,20%,/,/,/
CC(=O)N1CCCc2cc(S(=O)(=O)N3CCCC(C(=O)N4CCN(c5ccccc5F)CC4)C3)ccc21 (configuration not stated),-15%,10µM*,2%,-2%,12%,?
CC(C)C[C@H](NC(=O)c1cc2ccccc2s1)C(=O)N1CCN(C(=O)[C@H](CO)NS(=O)(=O)c2ccc(Cl)cc2Cl)CC1,/,/,3%,/,/,/
CN1C(=O)c2ccccc2Sc2ccc(NC(=O)c3ccc(C(F)(F)F)cc3)cc21,0%,-11%,-9%,15%,4%,11µM*
O=C(/C=C/Nc1ccccc1C(=O)O)c1cccs1,/,/,/,35µM*,/,/
CC1=C(C(=O)Nc2ccc(C)cc2C)C(c2cc(Br)ccc2F)n2ncc(C(=O)Nc3ccc(C)cc3)c2N1 (configuration not stated),2.9µM*,?,i,-15%,?,?
CCOC(=O)c1cccc(NC(=O)c2cc3ccccn3n2)c1,0%,/,1%,13µM*,10µM*,/
CCN1CCN(c2cc(C)c3cc(NC(=O)c4cc(OC)cc(OC)c4)ccc3n2)CC1,13µM*,?,?,?,?,?
Cc1ccc(-c2c(C)n3c4c(=O)n(C)c(=O)n(C)c4nc3n2CCCO)cc1,-5%,32µM*,10%,-6%,-12%,?
Cc1ccc(NC(=O)CSc2nnc3[nH]c(=O)cc(-c4ccccc4)n23)cc1Cl,-11%,5%,-5%,4µM*,?,?
CCN1CCOC(=O)C1CC(=O)Nc1ccc(C(C)=O)cc1 (configuration not stated),?,20%,6%,/,/,?
O=c1cc(N2CCOCC2)oc2c(-c3cccc4c3sc3ccccc34)cccc12,/,/,-29%,/,/,/
Cc1ccc(S(=O)(=O)Cc2ccc(C(=O)N3CCN(c4cccc(Cl)c4)CC3)o2)cc1,?,-17%,-10%,1%,?,15µM*
SMILES,mTORC1 inh,S16 viability,SKOV3 invasion,p53null 32C kill,p53null 39C kill,PMP22 txn prim
C=CCOc1c(Br)cc(CNc2ccc(NC(=O)C(C)C)cc2)cc1OCC,/,/,/,-24%,/,/
CN(CC=CC#CC(C)(C)C)Cc1cccc2ccccc12,/,/,-5%,/,/,/
CCC(=O)O[C@]1(C(=O)CO)CC[C@H]2[C@@H]3CCC4=CC(=O)CC[C@]4(C)[C@@H]3CC[C@@]21C,/,/,-16%,/,/,/
COc1cccc(C(=O)CC2(O)C(=O)N(Cc3ccccc3)c3ccccc32)c1 (configuration not stated),15µM*,?,-20%,-3%,4%,?
COc1ccc(CCNC(=O)C(C)n2nc(C)c3sc4ccccc4c3c2=O)c(OC)c1 (configuration not stated),2.9µM*,0%,i,-21%,?,-10%
CCOC(=O)c1[nH]c2ccccc2c1NC(=O)c1cc(Cl)ccc1Cl,-29%,-2%,i,-28%,?,?
N[C@@]1(C(=O)O)CS(=O)(=O)[C@H]2[C@H](C(=O)O)[C@H]21,/,/,-15%,/,/,/
COc1cccc(-c2noc(-c3cc4ccccc4oc3=O)n2)c1OC,-2%,10%,-2%,-29%,-7%,-2%
Cn1c(C(=O)NCCc2ccccc2)cc2sc(Cl)cc21,0%,-5%,1%,11µM*,7.9µM*,14%
Cc1ccc(C)c(NC(=O)CSc2nnc3[nH]c(=O)cc(-c4ccccc4)n23)c1,0%,-14%,2%,1.6µM*,?,?
CCc1ccc(OCC(=O)Nc2ccc3oc(-c4ccc(OC)cc4)nc3c2)cc1,13µM*,17%,-2%,-5%,-9%,-10%
CC(=CC(=O)Nc1ccccc1C(=O)O)c1ccc2ccccc2c1,/,/,-14%,/,/,/
Cc1cc(OCCCc2c(C(=O)O)n(Cc3cccnc3)c3c(-c4c(COc5ccc(N6CCN([S+](C)(=O)[O-])CC6)cc5)nn(C)c4C)cccc23)cc(C)c1Cl,/,/,-3%,/,/,/
O=C(Nc1ccccc1C(F)(F)F)c1cc2ccccn2n1,3%,/,4%,7.9µM*,10µM*,/
Cc1ccc2ncc(C(=O)c3ccc(C)c(C)c3)c(S(=O)(=O)c3ccccc3)c2c1,-6%,?,4%,29%,23%,?
